# A selection: hits, their analogues and other compounds. The true share with any hit is near 21%.
# Pf growth 96h: P. falciparum growth inhibition at 96 hour, primary screen for plastid delayed-death inhibitors; P. falciparum luciferase reporter growth, 96 h; Potency, µM (top dose mostly 28.7 µM), without a hit: top-dose activity change, negative = inhibition, actives largely listed as inhibitors; hit rate 6.9% among 320,000; note: potency is the fitted concentration of half-maximal effect; % is set by controls: 0 for no effect and ±100 for the full control effect
#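 Two-generation exposure (96 h) targets delayed-death phenotype. Reporter parasites carrying integrated firefly luciferase, in red cells at 2% hematocrit and 0.05% parasitemia final, kept at 37 C, 5% CO2; luminescence loss indicates inhibition.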
# Cycloheximide cs: counter-screen for Shiga toxin inhibitors: cycloheximide protein synthesis inhibition. cell reporter, cycloheximide protein synthesis inhibition counterscreen. max response, %. hit rate 12% among 300,000. AID 2314; in the data active = max response mostly above about 13%, no sharp cut-off; inactive = mostly below about 14%; note: read at 38.3 µM for the half of the compounds with a filed dose; 0% is about no effect
# Pf growth 48h: P. falciparum growth inhibition at 48 hours (one generation); hit rate 5.9% among 310,000; Potency, µM (top dose mostly 28.7 µM), for inactives: at the highest dose activity change, negative = inhibition, usual class: inhibitors; AID 504832; P. falciparum luciferase growth in erythrocytes, 48 h; note: potency is the fitted concentration of half-maximal effect; % is set by controls: 0 for no effect and ±100 for the full control effect
#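 Luciferase-expressing P. falciparum in infected erythrocytes (2% hematocrit, 0.1% parasitemia final) in RPMI 1640/0.5% Albumax were exposed to compound for 48 hours at 37 C, 5% CO2; growth read as luminescence.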
# NS1 inh: inhibitors of influenza NS1 protein function | AID 2326 | Potency, µM (highest dose often 46.1 µM), for inactives: at the highest dose activity, positive = more growth | hit rate 0.4% among 270,000; calls by dose curve; note: potency is the fitted concentration of half-maximal effect; actives are rising curves; nearly all actives have a fitted effect of over 50% in size
#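 In this qHTS, NS1 from influenza A is expressed in budding yeast, where it slows growth. Cells are switched from glucose to 2% galactose medium (pH 6.0, -URA), treated with compound, and growth recovery is read at OD600.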
# Shiga inhibitor: blocks Shiga toxin action in Vero cells; Vero cells, Shiga toxin protein synthesis inhibition reporter; inhibition, % at 38.7 µM; hit rate 9.2% among 290,000; AID 2315; in the data active = inhibition mostly above about 28%, no sharp cut-off; inactive = mostly below about 43%; note: 0% is about no effect
# Numbers without * were called inactive; ? = inconclusive; / = no result given; [ ] = another dose, or the depositor's remark. Unless noted, calls come from the whole dose curve; as a rule, active = well fitted inhibition curve with a large enough effect; inconclusive = small, poorly fitted or top-dose-only effect, or another doubt; inactive = no such curve, though single readings can be large or run the other way.
SMILES,Pf growth 96h,Cycloheximide cs,Pf growth 48h,NS1 inh,Shiga inhibitor
S=C(NCCc1ccccn1)Nc1cc(Cl)cc(Cl)c1,13µM*,-1,?,-9%,-5
CN=c1scc(C)n1/N=C/c1cc(Br)c(O)c(OC)c1,-10%,21*,-23%,3%,56*
Cc1ccc(-c2nnc(CSc3nncn3N)o2)cc1,40%,19*,34%,3%,35
Cc1ccc(OCCNC(=O)/C=C/c2ccco2)cc1C,-55%,10,14%,17%,78*
O=C(Nc1ccccc1C(=O)NC(Cc1ccccc1)C(=O)O)c1ccco1 (configuration not stated),16%,5,3%,1%,-3
O=C(Cc1ccc(Br)cc1)Nc1cccc(Cl)c1,-8%,21*,6%[5.75 µM],/,22
CCOC(=O)N1CCC(NS(=O)(=O)c2cc(Br)cc3c2N(C(=O)CC)CC3)CC1,-2%,6,8.3µM*,-11%,-10
COc1cccc(CNC(=O)c2ccc(Cl)c(S(=O)(=O)N3CCOCC3)c2)c1,6.6µM*,/,8.3µM*,/,/
COc1cccc(NC(=O)CSc2nc3c(c(=O)n2C)SC(C)C3)c1 (configuration not stated),9.3µM*,-1,12µM*,-45%,-10
CSCC(=O)NC1CCCc2c1cnn2-c1cc(F)cc(F)c1 (configuration not stated),?,14*,0%,-11%,14
CCn1nccc1C(=O)Nc1cccc(C)c1C,-12%,-1,-3%,1%,16
CCOC(=O)c1c(-c2ccccc2)csc1NC(=O)c1cc(S(=O)(=O)N2CCOCC2)ccc1C,?,9,13%,10%,-2
COc1ccc(/C=C(\C#N)C(=O)NCc2cccs2)cc1OC,?,1,-5%,-2%,-4
CC(C)Cc1nnc(NC(=O)Nc2ccccc2)s1,-12%,46*,74%,-7%,57*
NS(=O)(=O)c1ccc(NC(=O)c2cc(-c3ccccc3O)n[nH]2)cc1,?,-8,?,12%,-1
C=CCCn1c(Cl)c(C#N)sc1=O,/,-2,/,/,-2
O=C(CCC1COc2ccccc2O1)N1CCCC1 (configuration not stated),/,8,15%,-4%,8
Cc1ccccc1C(=O)N1CCN(c2ccc(NC(=O)c3ccc([N+](=O)[O-])o3)cc2)CC1,-9%,1,?,-8%,3
O=C(Cc1ccc(S(=O)(=O)N2CCOCC2)s1)N1CCN(S(=O)(=O)c2ccc(Cl)cc2)CC1,4.7µM*,/,7.4µM*,/,/
CC(CC(=O)N1CCN(S(=O)(=O)c2ccc(Cl)cc2)CC1)n1cncn1 (configuration not stated),30%,-2,-5%,-28%,-10
O=C(NCCCN1CCN(c2ccccc2F)CC1)C1CC(=O)N(C2CCCC2)C1 (configuration not stated),12µM*,-7,/,5%,-6
CCOc1ccccc1N1CCN(C(=O)c2cc(-c3cc(OC)ccc3OC)nc3ccccc23)CC1,-20%,9,?,12%,-16
O=C(NC1CCC1)C1CCC(=O)N(Cc2ccccc2F)C1 (configuration not stated),?,32*,?,-1%,8
O=C(NCc1ccncc1)C(=O)NCC1OCCCN1S(=O)(=O)c1cc(F)ccc1F (configuration not stated),7%,-3,4%,11%,-29
COc1ccc(OC)c(S(=O)(=O)Nc2ccc(OCC(=O)O)cc2)c1,?,-10,/,?,-7
SMILES,Pf growth 96h,Cycloheximide cs,Pf growth 48h,NS1 inh,Shiga inhibitor
CCC1=NN=C(c2ccc(F)cc2)C(c2c[nH]c3ccccc23)N1O (configuration not stated),-70%,28,?,4%,74*
Cc1nn(-c2cccc(C(F)(F)F)c2)c(=O)c2noc(C)c12,41%,-3,8%,-3%,2
Cc1ccc(S(=O)(=O)N(CC(=O)NCC2CCCO2)Cc2cccc(C)c2)cc1 (configuration not stated),81%,-2,-12%,6%,0
CCn1cc(S(=O)(=O)NC(C)c2cc(OC)ccc2OC)cn1 (configuration not stated),21%,-2,7%,-3%,-16
CCCCc1nc2cc(C(=O)NC3CCOC(C)(C)C3)ccc2o1 (configuration not stated),?,9,6%,-9%,-1
CC1CCC(C(C)C)C(OCC(O)CN2CCCC(C)C2)C1 (configuration not stated),13µM*,1,?,/,12
COc1cc(NC(=O)CN(C)S(=O)(=O)c2ccc3c(c2)CC(C)N3C(C)=O)cc(OC)c1 (configuration not stated),?,-7,0%,9%,-12
CC(=O)Nc1ccn(C2OC(C(COC(C)=O)NC(=O)C3CCCN3C(=O)OC(C)(C)C)C(OC(C)=O)C2OC(C)=O)c(=O)n1 (configuration not stated),/,-5,/,/,-6
CC(=O)Nc1ccc(OS(=O)(=O)c2ccc(C(C)(C)C)cc2)cc1,48%,12*,-1%,3%,34
Cc1ccc(C(=O)C(=O)c2ccc(C)c(N)c2)cc1N,8%,12,16%,1%,18
